# Results filed as inconclusive are left out. The source made the active and inactive calls. Calls follow the shape of the full dose curve. Peptide text beside a SMILES is read from it.
# Target: D(2) dopamine receptor (Homo sapiens) (UniProt P14416)
# Assay: Dopamine D2 receptor (DRD2) small molecule agonists, cell-based qHTS assay (AID 1963594); also: nearly all actives have a fitted effect of over 35% in size
# Settings: HEK293-DRD2 cAMP HTRF, agonist mode, 30 min; series mostly up to 92.4 µM; activation: at the top concentration
# Text: National Center for Advancing Translational Sciences [NCATS]
# Division of Preclinical Innovation [DPI]
# U.S. Environmental Protection Agency [EPA]
# National Institutes of Environmental Health Sciences [NIEHS]
# National Toxicology Program [NTP]
# U.S. Food and Drug Administration [FDA]
# DRD2 is the D2 subtype of the dopamine receptor, which is coupled to Gi subtype of G protein-coupled receptor. This G protein-coupled receptor inhibits adenylyl cyclase activity. The DRD2-HEK293 cell line stably expressing D2 dopamine receptor can be used for screening agonists and antagonists of interactions between D2 and its ligands. The Hek293-DRD2 cAMP assay is based on HTRF technology. It measures changes of cAMP accumulation in response to Gi coupled GPCR activation or inhibition.
# Tox21 Assay Protocol Summary:
# DRD2-Hek293 cells were dispensed at 600 cells/3uL/well in 1536-well white plates using a Multidrop Dispenser. After the assay plates were incubated at a 37 C/5% CO2 incubator for 24 h, 1 uL of Ro20-1724 at final concentration of 0.1 mM was transferred to the assay plate by a Flying Reagent Dispenser. Following Ro20-1724 addition, 23 nL of compound dissolved in DMSO, positive controls or DMSO only was added to the assay plates via Wako pintool station. The assay plates were incubated at room temperature for 10 min. Next, 1 uL of NKH477 at 200nM was added into the plates. After the assay plates were incubated at room temperature for an additional 30 min, 2.5 ul/well of cAMP-d2 and 2.5 ul/well of anti-cAMP-cryptate were added respectively into the assay plates using a Flying Reagent Dispenser. The plates were incubated at room temperature for 1 h. The fluorescence intensity in the plates was measured at 340 nm excitation and 665 & 620 nm emission by an Envision plate reader.
# % is scaled to controls: 0 for no effect and ±100 for the full control effect.
# Chain of D(2) dopamine receptor (Homo sapiens) (P14416 whole entry, looked up): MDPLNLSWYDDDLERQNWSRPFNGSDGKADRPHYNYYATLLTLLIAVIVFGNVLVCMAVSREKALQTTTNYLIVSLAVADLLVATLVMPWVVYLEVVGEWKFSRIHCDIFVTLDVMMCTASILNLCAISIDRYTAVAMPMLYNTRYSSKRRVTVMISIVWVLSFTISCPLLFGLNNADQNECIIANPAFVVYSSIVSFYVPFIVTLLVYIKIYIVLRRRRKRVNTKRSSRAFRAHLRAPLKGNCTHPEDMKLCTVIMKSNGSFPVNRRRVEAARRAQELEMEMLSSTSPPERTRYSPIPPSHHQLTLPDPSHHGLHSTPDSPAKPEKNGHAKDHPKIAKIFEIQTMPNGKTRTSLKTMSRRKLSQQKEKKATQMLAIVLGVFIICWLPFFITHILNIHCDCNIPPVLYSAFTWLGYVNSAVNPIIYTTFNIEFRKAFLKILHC
row,Structure (SMILES),activation
1,Nc1cc(Cl)c(O)c(Cl)c1,-3.09% (inactive)
2,Cc1[nH]cnc1CN1CCc2c(c3ccccc3n2C)C1=O,-9.5% [at 42.5 µM] (inactive)
3,Cc1cc(N)c(S(=O)(=O)O)cc1Cl,3.45% (inactive)
4,CCCCCCCCCCCCCCN(C)C,0.215% [at 19 µM] (inactive)
5,CCOC(=O)C(Br)c1ccccc1 (stereo not given),-4.74% (inactive)
6,COc1ccc(C(=O)Nc2ccccc2)cc1[N+](=O)[O-],-2.8% (inactive)
7,Cc1c(C(C)C)c(=O)n(-c2ccccc2)n1C,-10.6% [at 42.5 µM] (inactive)
8,O=C1c2ccccc2C(=O)C1c1ccccc1,-2.5% [at 42.5 µM] (inactive)
9,O=C(Nc1cccc2c(=O)cc(-c3nn[nH]n3)oc12)c1ccc(OCCCCc2ccccc2)cc1,-7.33% [at 42.5 µM] (inactive)
10,C=CC(C)(O)CCCC(C)CCCC(C)CCCC(C)C (stereo not given),0.845% (inactive)
11,Cc1ccc2c(c1[N+](=O)[O-])C(=O)c1ccccc1C2=O,1.13% [at 42.5 µM] (inactive)
12,CCN(O)CC,1.18% (inactive)
13,O=c1[nH]cccc1O,0.954% (inactive)
14,O=C(OOC(=O)c1ccccc1)c1ccccc1,-3.99% [at 42.5 µM] (inactive)
15,COc1c(C)c2c(c(O)c1C/C=C(\C)CCC(=O)OCCN1CCOCC1)C(=O)OC2,5.05% [at 42.5 µM] (inactive)
16,O=C1c2ccccc2C(=O)C1c1ccc(Br)cc1,6% [at 42.5 µM] (inactive)
17,OCC(CO)(CO)COCC(CO)(CO)CO,8.46% (inactive)
18,CC(=O)Nc1ccc(S(=O)(=O)Nc2cc(C)on2)cc1,0.42% [at 42.5 µM] (inactive)
19,CCc1cccc(C)c1,-0.186% (inactive)
20,CC1=C(C)C(=O)C(CCCCC#CCCCC#CCO)=C(C)C1=O,-6.7% [at 42.5 µM] (inactive)

row,Structure (SMILES),activation
1,C[C@H](CCC(=O)NCC(=O)O)[C@H]1CC[C@H]2[C@@H]3[C@H](O)C[C@@H]4C[C@H](O)CC[C@]4(C)[C@H]3C[C@H](O)[C@]12C,-2% (inactive)
2,CCc1cc(Cc2cc(CC)cc(C(C)(C)C)c2O)c(O)c(C(C)(C)C)c1,3.18% (inactive)
3,CN(C)CCCCl,-0.0663% (inactive)
4,Cc1cccn2c(=O)c(-c3nnn[nH]3)cnc12,2.69% [at 19 µM] (inactive)
5,C=CC(=O)OCCOCC(CC)(COCCOC(=O)C=C)COCCOC(=O)C=C,-3.26% (inactive)
6,O=C(NC1CCN(CCc2c[nH]c3ccccc23)CC1)c1ccccc1,-38.5% [at 42.5 µM] (inactive)
7,CCN(CC)CCc1nc(-c2ccccc2)no1,10.2% [at 42.5 µM] (inactive)
8,CC(=O)c1ccc(Cl)c(Cl)c1Cl,-1.87% (inactive)
9,CCN(CC)CCOC(=O)C(c1ccccc1)c1ccccc1,-13% [at 42.5 µM] (inactive)
10,CC(CN1CC(=O)NC(=O)C1)N1CC(=O)NC(=O)C1 (stereo not given),5.04% (inactive)
11,CCN(C(=O)c1cc(C)cc(OC[C@H](C)Nc2ccncc2)c1)C(C)C,-6.33% [at 42.5 µM] (inactive)
12,CC(=O)N[C@@H](CO)C(=O)N[C@@H](CC(=O)O)C(=O)N[C@@H](CCCCN)C(=O)N1CCC[C@H]1C(=O)O (Ac-SDKP-OH),-25.4% [at 42.5 µM] (inactive)
13,CC(=O)CC(C)C,0.568% (inactive)
14,[O-][n+]1cccc(/C(Cl)=N/OC[C@@H](O)CN2CCCCC2)c1,20.6% [at 42.5 µM] (inactive)
15,Nc1c2c(nc3c1CCC3)CCCC2,-7.29% [at 42.5 µM] (inactive)
16,Cc1ncc(CO)c(C=O)c1O,-12.6% [at 42.5 µM] (inactive)
17,CN(C)CCOCCN(C)CCO,-2.11% (inactive)
18,CN(C)CCCN1c2ccccc2Sc2ccccc21,-0.542% [at 42.5 µM] (inactive)
19,Cc1cccc(Oc2ccccc2)c1,-4.37% (inactive)
20,CN1CCN(N)CC1,-8.01% [at 42.5 µM] (inactive)

# Source: PubChem BioAssay (Tox21)
